# Data from the supplement of paper PMC10849652.
# Targets with a hit are over-represented here; the source holds about 8,800 in all. About 0.5% of all pairs of compound and target were hits. Unmarked numbers belong to inactive results.
# Key:
# Assay in all cases: log2 fold change, soluble protein after heating vs DMSO (PISA); higher = thermal stabilisation; K562 lysate, 10 uM; active = over 0.2 and 3.5 SD of the protein, either way, in both replicates (recomputed)
# vemurafenib = compound: CCCS(=O)(=O)Nc1ccc(F)c(C(=O)c2c[nH]c3ncc(-c4ccc(Cl)cc4)cc23)c1F [vemurafenib]
# Method in brief: (§1)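 Pellets of K562 cells were dounce-homogenised in PBS pH 7.4 with 1 mM MgCl2, and the crude extract was held at 1 mg/mL protein for a 30 min treatment with 10 μM compound. Aliquots were heated for 3 min over 48°C-58°C and pooled before NP-40 was added to 0.5% at 4°C. The supernatant from 21,000xg for 90 min was quantified by TMTpro 16plex LC-MS/MS with channel sums equalised. Values are reported from duplicates as log-two fold change in thermal stability relative to solvent controls.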
# [1] = compound: CCCS(=O)(=O)Nc1ccc(F)c(C(=O)c2c[nH]c3ncc(Cl)cc23)c1F
# Method in brief: as §1
# barasertib = compound: CCN(CCCOc1ccc2c(Nc3cc(CC(=O)Nc4cccc(F)c4)[nH]n3)ncnc2c1)CCOP(=O)(O)O [barasertib]
# Method in brief: as §1
# [2] = compound: CC[C@@H]1C(=O)N(C)c2cnc(Nc3ccc(C(=O)NC4CCN(C)CC4)cc3OC)nc2N1C1CCCC1
# Method in brief: as §1
# volasertib = compound: CC[C@@H]1C(=O)N(C)c2cnc(Nc3ccc(C(=O)N[C@H]4CC[C@H](N5CCN(CC6CC6)CC5)CC4)cc3OC)nc2N1C(C)C [volasertib]
# Method in brief: as §1
# [3] = compound: CCn1c(C(=O)N(C2CC2)C2CC2)cc2c3c(ncn3C)c(Nc3cc(C)n(C)n3)nc21
# Method in brief: as §1
# [4] = compound: CCn1cc(-c2ccnc3[nH]c(-c4cccc(CN(C)C)c4)cc23)c(-c2ccc(NC(=O)N(C)C)cc2)n1
# Method in brief: as §1
# [5] = compound: CN1CCC(CNc2ccc3ncc(-c4cccc(OC(F)(F)F)c4)n3n2)CC1
# Method in brief: as §1
# saracatinib = compound: CN1CCN(CCOc2cc(OC3CCOCC3)c3c(Nc4c(Cl)ccc5c4OCO5)ncnc3c2)CC1 [saracatinib]
# Method in brief: as §1
# sotrastaurin = compound: CN1CCN(c2nc(C3=C(c4c[nH]c5ccccc45)C(=O)NC3=O)c3ccccc3n2)CC1 [sotrastaurin]
# Method in brief: as §1
# alvocidib = compound: CN1CC[C@H](c2c(O)cc(O)c3c(=O)cc(-c4ccccc4Cl)oc23)[C@H](O)C1 [alvocidib]
# Method in brief: as §1
# Tubastatin A = compound: CN1CCc2c(c3ccccc3n2Cc2ccc(C(=O)NO)cc2)C1 [Tubastatin A]
# Method in brief: as §1
# [6] = compound: CNC(=O)C1=CC=CC=C1NC2=NC(=NC=C2Cl)NC3=C(C=C(C=C3)N4CCOCC4)OC
# Method in brief: as §1
# defactinib = compound: CNC(=O)c1ccc(Nc2ncc(C(F)(F)F)c(NCc3nccnc3N(C)S(C)(=O)=O)n2)cc1 [defactinib]
# Method in brief: as §1
# [7] = compound: CNc1nc(-c2ccc3c(N)n[nH]c3c2)cc(N2C[C@@H](C(=O)NC3CCCCC3)CC[C@H]2C)n1
# Method in brief: as §1
# encorafenib = compound: COC(=O)N[C@@H](C)CNc1nccc(-c2cn(C(C)C)nc2-c2cc(Cl)cc(NS(C)(=O)=O)c2F)n1 [encorafenib]
# Method in brief: as §1
# [8] = compound: COC(=O)[C@H](CCSC)NC(=O)C1=C(C=C(C=C1)NC[C@H](CS)N)C2=CC=CC=C2
# Method in brief: as §1
# alisertib = compound: COc1cc(Nc2ncc3c(n2)-c2ccc(Cl)cc2C(c2c(F)cccc2OC)=NC3)ccc1C(=O)O [alisertib]
# Method in brief: as §1
# [9] = compound: COc1cc2nc(-c3cc(F)ccc3O)nc(N[C@@H]3CNC[C@H]3C(C)(C)O)c2cc1OC
# Method in brief: as §1
# gefitinib = compound: COc1cc2ncnc(Nc3ccc(F)c(Cl)c3)c2cc1OCCCN1CCOCC1 [gefitinib]
# Method in brief: as §1
# Chain of UniProt O15379 (O15379 whole entry, looked up): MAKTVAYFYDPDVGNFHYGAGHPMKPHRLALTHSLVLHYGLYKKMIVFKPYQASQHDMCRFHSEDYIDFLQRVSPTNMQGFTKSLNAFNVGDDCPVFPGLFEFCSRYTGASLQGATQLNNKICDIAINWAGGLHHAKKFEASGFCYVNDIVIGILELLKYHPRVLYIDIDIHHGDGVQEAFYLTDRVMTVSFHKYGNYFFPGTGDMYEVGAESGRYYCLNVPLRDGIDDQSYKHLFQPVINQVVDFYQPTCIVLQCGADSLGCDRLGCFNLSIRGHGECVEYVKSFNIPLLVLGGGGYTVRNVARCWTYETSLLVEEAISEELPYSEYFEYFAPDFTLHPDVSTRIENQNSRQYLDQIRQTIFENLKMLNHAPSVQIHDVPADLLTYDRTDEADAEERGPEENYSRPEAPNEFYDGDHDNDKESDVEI
# Chain of UniProt Q14527 (Q14527 whole entry, looked up): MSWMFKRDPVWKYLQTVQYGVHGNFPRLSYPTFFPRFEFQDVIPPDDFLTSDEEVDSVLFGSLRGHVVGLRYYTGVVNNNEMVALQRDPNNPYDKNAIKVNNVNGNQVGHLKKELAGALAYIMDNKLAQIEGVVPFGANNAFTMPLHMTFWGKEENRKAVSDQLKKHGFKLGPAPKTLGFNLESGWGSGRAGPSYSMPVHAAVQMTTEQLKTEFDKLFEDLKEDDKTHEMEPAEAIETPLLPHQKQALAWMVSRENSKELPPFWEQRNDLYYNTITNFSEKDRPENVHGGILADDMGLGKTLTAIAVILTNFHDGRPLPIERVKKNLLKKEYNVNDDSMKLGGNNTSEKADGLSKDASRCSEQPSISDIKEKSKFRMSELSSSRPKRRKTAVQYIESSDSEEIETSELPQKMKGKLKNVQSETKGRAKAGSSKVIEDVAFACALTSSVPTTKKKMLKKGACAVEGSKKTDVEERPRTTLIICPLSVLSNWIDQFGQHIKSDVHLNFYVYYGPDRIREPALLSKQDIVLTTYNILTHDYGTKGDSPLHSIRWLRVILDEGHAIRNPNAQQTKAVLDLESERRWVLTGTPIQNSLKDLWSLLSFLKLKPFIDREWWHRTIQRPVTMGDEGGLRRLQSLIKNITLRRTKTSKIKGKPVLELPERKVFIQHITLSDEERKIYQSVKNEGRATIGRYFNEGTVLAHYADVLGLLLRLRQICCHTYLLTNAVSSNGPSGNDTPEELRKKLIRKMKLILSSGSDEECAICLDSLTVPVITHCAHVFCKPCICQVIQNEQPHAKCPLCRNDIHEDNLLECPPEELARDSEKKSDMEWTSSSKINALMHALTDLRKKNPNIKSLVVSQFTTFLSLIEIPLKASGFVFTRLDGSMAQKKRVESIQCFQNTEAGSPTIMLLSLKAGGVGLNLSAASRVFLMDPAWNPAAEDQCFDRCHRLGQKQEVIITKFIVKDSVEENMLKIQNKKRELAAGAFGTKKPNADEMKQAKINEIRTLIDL
# Chain of UniProt Q49A26 (Q49A26 whole entry, looked up): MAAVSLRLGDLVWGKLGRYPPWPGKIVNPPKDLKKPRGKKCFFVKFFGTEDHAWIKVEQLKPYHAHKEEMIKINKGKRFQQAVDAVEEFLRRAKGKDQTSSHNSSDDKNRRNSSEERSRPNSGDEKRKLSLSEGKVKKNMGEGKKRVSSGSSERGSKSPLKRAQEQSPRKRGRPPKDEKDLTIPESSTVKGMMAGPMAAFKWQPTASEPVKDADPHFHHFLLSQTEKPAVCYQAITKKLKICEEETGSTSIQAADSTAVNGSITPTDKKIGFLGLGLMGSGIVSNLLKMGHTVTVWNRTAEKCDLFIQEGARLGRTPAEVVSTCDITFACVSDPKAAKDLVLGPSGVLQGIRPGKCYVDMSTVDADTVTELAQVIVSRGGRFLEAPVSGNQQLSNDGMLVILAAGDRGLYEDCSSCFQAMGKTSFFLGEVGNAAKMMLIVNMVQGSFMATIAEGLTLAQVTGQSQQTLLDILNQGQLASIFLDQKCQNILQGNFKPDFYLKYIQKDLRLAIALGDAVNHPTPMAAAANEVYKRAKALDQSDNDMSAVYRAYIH
# Chain of UniProt P52789 (P52789 whole entry, looked up): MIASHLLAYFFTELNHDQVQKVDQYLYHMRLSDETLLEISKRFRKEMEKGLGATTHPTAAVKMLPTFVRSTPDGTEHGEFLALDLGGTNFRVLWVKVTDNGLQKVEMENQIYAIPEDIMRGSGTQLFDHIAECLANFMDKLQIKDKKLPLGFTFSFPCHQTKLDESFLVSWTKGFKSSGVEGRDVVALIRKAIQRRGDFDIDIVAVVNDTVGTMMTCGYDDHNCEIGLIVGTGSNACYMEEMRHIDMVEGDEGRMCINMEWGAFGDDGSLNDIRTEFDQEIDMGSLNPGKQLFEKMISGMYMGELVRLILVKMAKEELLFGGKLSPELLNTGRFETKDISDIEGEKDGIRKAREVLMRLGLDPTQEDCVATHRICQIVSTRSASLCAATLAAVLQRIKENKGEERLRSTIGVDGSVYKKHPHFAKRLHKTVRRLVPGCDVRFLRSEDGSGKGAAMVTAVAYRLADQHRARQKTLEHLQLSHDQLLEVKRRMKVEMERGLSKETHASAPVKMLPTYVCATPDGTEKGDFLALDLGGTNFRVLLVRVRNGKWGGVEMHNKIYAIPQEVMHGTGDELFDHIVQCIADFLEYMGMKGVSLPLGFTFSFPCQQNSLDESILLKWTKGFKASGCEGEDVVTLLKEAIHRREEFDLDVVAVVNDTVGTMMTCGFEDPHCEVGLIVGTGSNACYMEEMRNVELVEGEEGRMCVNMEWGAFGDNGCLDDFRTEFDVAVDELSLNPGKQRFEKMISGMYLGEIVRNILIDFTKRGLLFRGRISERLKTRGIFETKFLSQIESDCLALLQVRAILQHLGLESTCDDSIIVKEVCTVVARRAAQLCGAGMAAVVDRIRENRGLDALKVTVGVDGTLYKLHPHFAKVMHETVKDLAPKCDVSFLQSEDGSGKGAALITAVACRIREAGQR
# Chain of UniProt P52655 (P52655 whole entry, looked up): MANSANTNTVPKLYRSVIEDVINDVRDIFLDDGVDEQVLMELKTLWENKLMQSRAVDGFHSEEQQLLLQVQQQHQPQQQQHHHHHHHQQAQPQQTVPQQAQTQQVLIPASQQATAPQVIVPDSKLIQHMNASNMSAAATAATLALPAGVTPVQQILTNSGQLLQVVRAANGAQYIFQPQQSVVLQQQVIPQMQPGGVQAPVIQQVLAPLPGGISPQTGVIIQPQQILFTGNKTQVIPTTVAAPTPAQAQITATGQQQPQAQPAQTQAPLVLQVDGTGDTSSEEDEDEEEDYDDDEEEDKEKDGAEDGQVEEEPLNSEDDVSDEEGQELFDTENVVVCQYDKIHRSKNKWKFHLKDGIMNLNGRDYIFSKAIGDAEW
# Chain of UniProt Q9ULR0 (Q9ULR0 whole entry, looked up): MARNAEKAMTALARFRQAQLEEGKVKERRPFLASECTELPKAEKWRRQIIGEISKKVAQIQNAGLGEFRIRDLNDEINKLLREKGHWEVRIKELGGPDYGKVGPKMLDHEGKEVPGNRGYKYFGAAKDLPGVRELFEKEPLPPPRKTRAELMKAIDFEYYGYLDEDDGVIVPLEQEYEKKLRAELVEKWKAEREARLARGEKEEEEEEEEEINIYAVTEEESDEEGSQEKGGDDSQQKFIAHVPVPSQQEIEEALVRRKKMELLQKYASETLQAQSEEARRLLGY
# Chain of UniProt Q13418 (Q13418 whole entry, looked up): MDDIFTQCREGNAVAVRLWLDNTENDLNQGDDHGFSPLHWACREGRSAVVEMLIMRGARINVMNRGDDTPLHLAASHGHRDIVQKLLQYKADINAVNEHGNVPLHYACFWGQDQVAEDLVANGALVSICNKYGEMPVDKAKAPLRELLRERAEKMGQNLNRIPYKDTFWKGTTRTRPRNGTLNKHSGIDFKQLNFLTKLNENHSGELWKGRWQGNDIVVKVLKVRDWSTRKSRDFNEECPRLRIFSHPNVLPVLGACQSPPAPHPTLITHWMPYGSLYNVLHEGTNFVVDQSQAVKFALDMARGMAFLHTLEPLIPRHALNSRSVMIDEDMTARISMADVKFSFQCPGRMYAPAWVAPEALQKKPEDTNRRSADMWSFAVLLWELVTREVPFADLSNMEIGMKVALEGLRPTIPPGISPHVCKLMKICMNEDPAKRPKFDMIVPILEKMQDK
# Chain of UniProt Q92759 (Q92759 whole entry, looked up): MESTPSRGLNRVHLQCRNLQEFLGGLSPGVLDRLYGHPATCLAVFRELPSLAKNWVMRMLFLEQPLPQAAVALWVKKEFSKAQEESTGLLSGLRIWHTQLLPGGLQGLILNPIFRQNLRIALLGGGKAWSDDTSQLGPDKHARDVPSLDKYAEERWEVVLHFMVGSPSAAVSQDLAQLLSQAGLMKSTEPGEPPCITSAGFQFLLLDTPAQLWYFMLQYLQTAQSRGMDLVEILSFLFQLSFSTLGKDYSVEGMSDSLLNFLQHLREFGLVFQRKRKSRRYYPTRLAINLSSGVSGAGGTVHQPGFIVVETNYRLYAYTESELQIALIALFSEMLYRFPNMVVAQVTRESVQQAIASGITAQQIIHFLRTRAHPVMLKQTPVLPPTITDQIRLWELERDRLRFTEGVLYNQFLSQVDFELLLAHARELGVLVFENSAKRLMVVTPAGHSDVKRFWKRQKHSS
# Chain of UniProt P26583 (P26583 whole entry, looked up): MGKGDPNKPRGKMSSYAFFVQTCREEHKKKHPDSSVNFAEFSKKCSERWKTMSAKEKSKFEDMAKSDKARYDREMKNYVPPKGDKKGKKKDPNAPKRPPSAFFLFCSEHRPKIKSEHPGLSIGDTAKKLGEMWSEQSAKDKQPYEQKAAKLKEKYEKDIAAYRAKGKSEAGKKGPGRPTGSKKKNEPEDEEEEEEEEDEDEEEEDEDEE
# Chain of UniProt P09211 (P09211 whole entry, looked up): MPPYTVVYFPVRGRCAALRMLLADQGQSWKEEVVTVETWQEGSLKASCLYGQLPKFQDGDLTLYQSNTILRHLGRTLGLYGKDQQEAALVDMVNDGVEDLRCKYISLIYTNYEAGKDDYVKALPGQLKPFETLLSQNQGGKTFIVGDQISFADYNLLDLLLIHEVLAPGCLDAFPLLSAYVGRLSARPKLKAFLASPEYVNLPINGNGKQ
Target,log2 fold change (vemurafenib),log2 fold change [1],log2 fold change (barasertib),log2 fold change [2],log2 fold change (volasertib),log2 fold change [3],log2 fold change [4],log2 fold change [5],log2 fold change (saracatinib),log2 fold change (sotrastaurin),log2 fold change (alvocidib),log2 fold change (Tubastatin A),log2 fold change [6],log2 fold change (defactinib),log2 fold change [7],log2 fold change (encorafenib),log2 fold change [8],log2 fold change (alisertib),log2 fold change [9],log2 fold change (gefitinib)
INF2 (UniProt Q27J81),0,-0.059,0.104,-0.07,-0.052,-0.01,-0.064,-0.045,0.036,0.019,-0.027,-0.062,0.022,0.117,-0.104,-0.068,0.083,-0.008,-0.01,-0.009
KDM1A (UniProt O60341),0.021,0.004,0.014,-0.011,-0.046,-0.011,-0.065,-0.016,-0.001,0.005,-0.034,-0.067,-0.023,-0.003,0.013,0.003,0.095,0.012,0.001,0.006
HNRNPUL2 (UniProt Q1KMD3),0.024,0.017,0.038,0.005,-0.009,-0.012,-0.029,0.008,0.029,0.04,-0.001,0.007,0.004,0.002,-0.009,-0.023,0.105,0.009,0.019,-0.023
ILK (UniProt Q13418),0.029,-0.024,0.059,-0.03,-0.072,0.016,-0.034,-0.019,0.011,-0.002,0.002,-0.084,-0.002,-0.026,-0.061,-0.032,0.038,0.007,-0.04,0.013
GTF2H4 (UniProt Q92759),-0.047,0.007,0.039,-0.099,-0.046,0.028,0.063,-0.075,0.029,0.034,0.005,-0.069,0.018,0.085,-0.01,0.025,-0.015,0.016,0.02,-0.022
GSTP1 (UniProt P09211),-0.007,-0.017,0.008,0.003,0.034,0.324 (active),-0.059,0.021,0,-0.002,0.04,-0.057,-0.017,0.008,-0.036,-0.052,0.061,0.037,-0.008,0.007
HLTF (UniProt Q14527),-0.008,-0.044,0.077,-0.002,-0.043,0.028,-0.024,0.073,0.004,0.017,-0.027,-0.083,-0.001,0.028,0.025,0.004,0.104,0.048,0.01,0.076
IMMT (UniProt Q16891),-0.016,-0.006,0.004,-0.046,0.015,0.015,-0.005,-0.212 (active),0.01,-0.012,0.031,-0.079,-0.03,0.019,-0.041,0.014,-0.045,0.034,-0.145,-0.022
ISY1 isoform 1 (UniProt Q9ULR0),-0.186,0.034,0.018,0.066,-0.025,-0.012,-0.101,0.02,0.026,0.032,-0.05,-0.03,0.013,0.082,0.366 (active),-0.03,-0.149,-0.012,0.016,0.075
INTS1 (UniProt Q8N201),0.042,-0.096,-0.01,0.044,-0.033,0.007,0.06,-0.041,0,-0.002,0.009,-0.028,0.013,0.019,0.004,0.028,-0.018,0.021,0.007,-0.04
GSE1 (UniProt Q14687),-0.018,0.035,0.011,-0.015,-0.026,0.007,-0.074,-0.009,0.031,0.049,-0.032,-0.155,0.014,-0.006,-0.001,0.017,0.05,-0.017,0.027,0.013
HMGB2 (UniProt P26583),0.003,0.017,-0.019,0.037,0.014,0.018,0.283 (active),-0.273 (active),0.007,-0.04,0.134,0.027,0.023,0.003,0.016,-0.006,-0.081,-0.044,-0.022,-0.028
GLYR1 (UniProt Q49A26),-0.059,0.019,0.162,0.045,-0.005,0.011,-0.088,0.038,0.05,0.064,0.013,-0.007,-0.046,-0.084,-0.078,-0.001,0.074,-0.011,-0.046,-0.093
HK2 (UniProt P52789),0.046,0.006,0.009,-0.044,-0.049,0.023,-0.015,-0.075,-0.009,0.001,0.006,-0.17,0.024,0.017,-0.006,0,0.165,0.023,-0.031,-0.016
HDAC3 (UniProt O15379),0.035,0.026,-0.038,-0.023,-0.003,0.001,0.023,0.052,-0.04,-0.006,0.005,-0.039,0.013,-0.023,0.069,0.008,-0.057,0.02,-0.015,0.014
GTF2A1 (UniProt P52655),-0.028,0.01,0.018,0.042,0.035,0.015,0.033,-0.042,-0.004,0.024,0.165,0.006,-0.047,0.033,0.048,-0.005,-0.026,-0.029,-0.024,0.008
